Assay outcomes from PubChem.
D2 antag – D2 dopamine receptor (human) antagonism; P14416; HEK293 TREx D2 cells, calcium flux, dopamine EC80; inhibition, % at 10 µM; 2% of 340,000 active; AID 485344; in the data active = inhibition above about 30%; inactive = below that, where a call was filed
Target sequence (P14416 whole entry, looked up): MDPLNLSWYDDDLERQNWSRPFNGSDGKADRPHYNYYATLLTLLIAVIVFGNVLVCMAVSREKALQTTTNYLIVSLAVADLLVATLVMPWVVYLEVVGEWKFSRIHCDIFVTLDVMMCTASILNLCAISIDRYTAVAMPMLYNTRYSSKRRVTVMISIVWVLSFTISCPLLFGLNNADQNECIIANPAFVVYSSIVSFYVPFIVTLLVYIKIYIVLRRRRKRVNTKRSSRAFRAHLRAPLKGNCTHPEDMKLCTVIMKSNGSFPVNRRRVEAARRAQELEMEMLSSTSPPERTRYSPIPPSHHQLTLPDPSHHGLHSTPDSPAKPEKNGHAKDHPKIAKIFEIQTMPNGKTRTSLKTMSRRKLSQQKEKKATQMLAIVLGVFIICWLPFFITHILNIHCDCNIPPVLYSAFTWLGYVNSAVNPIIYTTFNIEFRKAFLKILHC
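Dopamine at EC80 is the agonist stimulus; test compounds precede it by 180 s. Calcium flux read kinetically in a force-coupled, inducible HEK293 T-REx D2 cell line.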
D2 PAM-1 – positive allosteric modulators of human D2 dopamine receptor; 0.23% of 360,000 active; potentiation, % (concentration not given with the values); DiscoveRx D2 beta-arrestin cells, luminescence, 90 min; 100% = 57 uM dopamine signal; in the data active = potentiation above about 50%; inconclusive = mostly about 30% to 49%
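D2 cells co-treated with compound plus 50 nM dopamine (EC20) for 90 min at 37 deg C to detect potentiation. Beta-arrestin recruitment was read as enzyme-fragment luminescence after 1 h at ambient temperature. Full response was set by 57 uM dopamine.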
D2 ag-1 – human D2 receptor agonism in beta-arrestin assay. DiscoveRx PathHunter D2 beta-arrestin, luminescence, 90 min; 100% = 57 uM dopamine signal. activation, % (concentration not given with the values). 0.084% of 360,000 active. P14416; in the data active = activation above about 40%; inconclusive = between about 15% and that limit
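Agonist mode: compounds alone added to overnight-plated D2 PathHunter cells for 90 min at 37 C, with 57 uM final dopamine (EC100) defining full response. Beta-arrestin recruitment detected by chemiluminescent reagent, read after 1 h at ambient temperature.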
D2 ag-2 – D2 dopamine receptor (human) agonism; P14416; HEK293 T-REx D2 cells, calcium flux agonist mode; activation, % at 2 µM; 0.53% of 340,000 active; AID 485358;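 active = activation over 3 SD above normal in the single-dose calcium agonist read, cut at about 30% in these data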
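HEK293 Trex D2 cells, tetracycline-induced, o/n 30 C 5% CO2; no-wash Ca dye, RT 30–90 min; 10-cycle baseline, 23 nl cpd added, kinetic Ca read 180 s; agonist hits = positive Ca response.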
D2 PAM-2 – positively modulates the human D2 dopamine receptor allosterically. P14416. HEK293 T-REx D2, calcium flux, EC20 dopamine potentiation. potentiation, % at 10 µM. 0.34% of 340,000 active;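 active = potentiation over 3 SD above the plate norm, cut at about 30% in these data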
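Primary screen. Calcium kinetics in induced HEK293 T-REx D2 cells: compound pre-addition 180 s, EC20 dopamine, 180 s more.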
Hits are given with their value. Hits are enriched below; roughly 2.4% of the tested compounds scored in any of these assays.

How did O=C1/C(=C/C=C/c2ccco2)SC(=S)N1NS(=O)(=O)c1ccccc1 do in these assays?
D2 antag: 42; D2 PAM-1: inactive; D2 ag-1: inactive; D2 ag-2: inactive; D2 PAM-2: inactive

Results for COc1ccc(CCNc2ccc(S(=O)(=O)N3CCN(C)CC3)cc2[N+](=O)[O-])cc1 ?
D2 antag: 65; D2 PAM-1: inactive; D2 ag-1: inactive; D2 ag-2: inactive; D2 PAM-2: inactive

How did COc1cccc(CNc2nccn(-c3cc(C)cc(C)c3)c2=O)c1 do in these assays?
D2 ag-2: inactive; D2 PAM-2: inactive

What do the screens show for `O=C(OCC(=O)N1CCCC1=O)c1ccc(O)cc1O`?
D2 antag: inactive; D2 PAM-1: inactive; D2 ag-1: inactive; D2 ag-2: inactive; D2 PAM-2: inactive

What do the screens show for `Cc1cc(-c2nc3ncccc3o2)ccc1NC(=O)c1ccc(Br)cc1`?
D2 ag-2: inactive; D2 PAM-2: inactive

Results for O=C(OCc1c(Cl)cccc1Cl)c1ccccn1 ?
D2 antag: 35; D2 PAM-1: inactive; D2 ag-1: inactive; D2 ag-2: inactive; D2 PAM-2: inactive

What do the screens show for `O=C(O)c1ccccc1SCc1nc2ccccn2c1Br`?
D2 antag: 51; D2 PAM-1: inactive; D2 ag-1: inactive; D2 ag-2: inactive; D2 PAM-2: inactive

How did CCOC(=O)c1cccc(NC(=O)c2sc3nc[nH]c(=O)c3c2C)c1 do in these assays?
D2 ag-2: inactive; D2 PAM-2: inactive

Results for Cc1ccc(S(=O)(=O)CCC(=O)OCC(=O)NNC(=O)c2ccc([N+](=O)[O-])cc2)cc1 ?
D2 antag: inactive; D2 PAM-1: inactive; D2 ag-1: inactive; D2 ag-2: inactive; D2 PAM-2: inactive

How did Cc1cc[n+](CC(=O)N2CCCc3ccccc32)cc1 do in these assays?
D2 antag: 39; D2 PAM-1: inactive; D2 ag-1: inactive; D2 ag-2: inactive; D2 PAM-2: inactive

How did Cc1ccc2nc(Cl)c(/C=N/Nc3ccc(C(=O)O)cc3)cc2c1 do in these assays?
D2 antag: inactive; D2 PAM-1: inactive; D2 ag-1: inactive; D2 ag-2: inactive; D2 PAM-2: inactive

What do the screens show for `COc1ccc(NC(=O)/C(C#N)=C\c2ccc(N3CCOCC3)o2)cc1`?
D2 antag: inactive; D2 PAM-1: inactive; D2 ag-1: inactive; D2 ag-2: 42; D2 PAM-2: inactive

Results for CC(C)C(C(=O)Nc1ncn[nH]1)N1C(=O)c2ccccc2C1=O (stereo not drawn) ?
D2 antag: inactive; D2 PAM-1: inactive; D2 ag-1: inactive; D2 ag-2: inactive; D2 PAM-2: 31

Results for O=C(NCCCN1CCCC1=O)Nc1ccc(Cl)cc1 ?
D2 PAM-1: inactive; D2 ag-1: inactive

What do the screens show for `CCOc1ccc(OCCC(=O)NNC(=O)c2ccccc2Cl)cc1`?
D2 antag: inactive; D2 PAM-1: inactive; D2 ag-1: inactive; D2 ag-2: inactive; D2 PAM-2: inactive

How did Cc1ccc(NC(=O)Cn2c3ccc(F)cc3c3nc4n(c(=O)c32)CCS4)cc1F do in these assays?
D2 antag: inactive; D2 PAM-1: inactive; D2 ag-1: inactive; D2 ag-2: inactive; D2 PAM-2: 35.1

How did CC(=O)N1C(C)(C)CC(=NOC(=O)c2ccc(C)cc2)CC1(C)C do in these assays?
D2 antag: inactive; D2 PAM-1: 67; D2 ag-1: inconclusive; D2 ag-2: inactive; D2 PAM-2: inactive

How did Cc1oc2ncn(CC(C)C)c(=O)c2c1C(=O)NCCCN(C)Cc1ccccc1 do in these assays?
D2 ag-2: inactive; D2 PAM-2: inactive

Results for CC1(C)CC(NCc2ccccc2)CCO1 (stereo not drawn) ?
D2 antag: inactive; D2 PAM-1: inactive; D2 ag-1: inactive; D2 ag-2: inactive; D2 PAM-2: 38

Results for CCc1cccc(NC(=O)CN(C)S(=O)(=O)c2cccc3cccnc23)c1 ?
D2 antag: inactive; D2 PAM-1: inactive; D2 ag-1: inactive; D2 ag-2: inactive; D2 PAM-2: inactive

Results for CC1Cc2cc(/C(O)=C3/C(=O)C(=O)N(CCCn4ccnc4)C3c3ccc(F)cc3)ccc2O1 (stereo not drawn) ?
D2 antag: 44; D2 PAM-1: inactive; D2 ag-1: inactive; D2 ag-2: inactive; D2 PAM-2: inactive

What do the screens show for `CCc1ccc(N=C2NC(=O)/C(=C/c3cc(OC)c(O)c(OC)c3)S2)cc1`?
D2 antag: inactive; D2 PAM-1: inactive; D2 ag-1: inconclusive; D2 ag-2: inactive; D2 PAM-2: inactive

How did O=C(Cc1cccs1)Nc1ccc(S(=O)(=O)N2CCCCC2)cc1 do in these assays?
D2 antag: inactive; D2 PAM-1: inactive; D2 ag-1: inactive; D2 ag-2: inactive; D2 PAM-2: inactive

Results for C=CCn1c(COc2ccccc2)nnc1SCC(=O)O ?
D2 antag: inactive; D2 PAM-1: inactive; D2 ag-1: inactive; D2 ag-2: inactive; D2 PAM-2: 33

What do the screens show for `c1ccc2c(c1)nc1n2CC2CON(C3CCCCC3)C12` (stereo not drawn)?
D2 antag: 37; D2 PAM-1: inactive; D2 ag-1: inactive; D2 ag-2: inactive; D2 PAM-2: inactive

What do the screens show for `CCOC(=O)C(C)(C)Sc1nc2c(cnn2-c2ccc(C)cc2)c(=O)[nH]1`?
D2 antag: 47.8; D2 PAM-1: inactive; D2 ag-1: inactive; D2 ag-2: inactive; D2 PAM-2: inactive

How did COc1ccc(C2C(C(=O)NCc3ccco3)CCC(=O)N2c2ccc(OC)cc2)cc1 (stereo not drawn) do in these assays?
D2 antag: 38; D2 PAM-1: inactive; D2 ag-1: inactive; D2 ag-2: inactive; D2 PAM-2: inactive

Results for O=C(NNC(=O)c1ccc([N+](=O)[O-])cc1)c1ccc(NS(=O)(=O)c2cccs2)cc1 ?
D2 PAM-1: inactive; D2 ag-1: inactive

Results for CCCN1CCC(=O)N([C@H](CN=[N+]=[N-])Cc2ccccc2)CC1 ?
D2 antag: 37.5; D2 PAM-1: inactive; D2 ag-1: inactive; D2 ag-2: inactive; D2 PAM-2: inactive

Results for CC1CCCCN1S(=O)(=O)c1cccc2nonc12 (stereo not drawn) ?
D2 antag: inactive; D2 PAM-1: inactive; D2 ag-1: inactive; D2 ag-2: inactive; D2 PAM-2: inactive

What do the screens show for `Cc1ccc(C)c(N2CCN(CC3CCCCC3)CC2)c1`?
D2 antag: 62; D2 PAM-1: inactive; D2 ag-1: inactive; D2 ag-2: inactive; D2 PAM-2: inactive

Results for C/C(=N\NC(=O)c1cccc(Br)c1)c1cccnc1 ?
D2 antag: inactive; D2 PAM-1: inactive; D2 ag-1: inactive; D2 ag-2: inactive; D2 PAM-2: inactive

How did COc1ccccc1Cc1nc2ccccc2nc1SCC(=O)NCc1ccc(F)cc1 do in these assays?
D2 ag-2: inactive; D2 PAM-2: inactive
